Outcome and AC50 data for seven molecules are collected here from PubChem BioAssay (EPA / NIEHS).

The structures appear in SMILES notation. Records with an inconclusive call do not appear. The source made the active and inactive calls. The calls were made as follows, unless noted: active = hit-call score of the fitted dose curve at least 0.9, where 1 is the maximum; inactive = score below 0.9.

The target in experiment [1] is Nuclear respiratory factor 1 (Homo sapiens) (UniProt Q16656). The experiment is described as follows: ATG_NRF1_CIS: Attagene CIS-FACTORIAL HepG2 Assay for human Nuclear Respiratory Factor 1 (NRF1) Orphan Gene (AID 2282987). The conditions noted are these: HepG2 NRF1 cis-element reporter, Attagene multiplex; actives raise or lower the signal. In outline:
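Endogenous NRF1-driven reporter transcription measured in transiently transfected human HepG2 liver cells. Readout: reporter mRNA by RT-PCR and capillary electrophoresis with fluorescence detection, 24 h post-dosing. Gain or loss of signal fitted relative to DMSO baseline.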

A short description of experiment [2]: ATG_NFI_CIS: Attagene CIS-FACTORIAL HepG2 Assay for human Nuclear Factor I (NFI) (AID 2282989). The conditions noted are these: HepG2 cis-regulatory reporter, NFI response element transcription; actives raise or lower the signal. In outline:
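Multiplexed cis-reporter system in human HepG2 cells reports native TF activity as reporter mRNA induction 24 h post-dose. Fragments labelled with 6-FAM, HpaI-digested and resolved by capillary electrophoresis; activity fitted both directions versus DMSO.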

For experiment [3], the target named is Myc proto-oncogene protein (Homo sapiens) (UniProt P01106). The experiment is described as follows: ATG_Myc_CIS: Attagene CIS-FACTORIAL HepG2 Assay for human Myelocytomatosis (Myc) Proto-Oncogene Transcription Factor (AID 2282990). The note with it: HepG2, Attagene cis-reporter transcription factor activity; actives raise or lower the signal. The method, boiled down:
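Read-out: fluorescent reporter mRNA fragments resolved by capillary electrophoresis after RT-PCR. Human HepG2 liver cells carried transfected cis-element reporter units and were dosed for 24 h. Gain or loss of signal fitted relative to DMSO baseline.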

Experiment [4] in a line: ATG_NF_kB_CIS: Attagene CIS-FACTORIAL HepG2 Assay for human Nuclear Factor Kappa B (NF-kB) (AID 2282991). The note with it: HepG2 Attagene cis-factorial NF-kB reporter mRNA; actives raise or lower the signal. In outline:
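Read-out: reporter transcript levels quantified by RT-PCR plus capillary electrophoresis of 6-FAM-labelled, HpaI-cut fragments. Transfected HepG2 cells, 24 h compound exposure, endogenous NF-kB-driven cis element; gain or loss scored versus DMSO.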

Experiment [5] in a line: ATG_NRF2_ARE_CIS: Attagene CIS-FACTORIAL HepG2 Assay for human Nuclear Factor Erythroid 2 Related Factor 2 (NFR2) response to Antioxidant Response Elements (ARE) (AID 2282992). The conditions noted are these: HepG2 Attagene ARE/NRF2 reporter, transcription factor activity; actives raise or lower the signal. The method, boiled down:
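Cis-factorial assay: transfected HepG2 reporter library, 24 h dosing, mRNA readout via RT-PCR/CE; DMSO-referenced bidirectional analysis.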

Experiment [6] in a line: ATG_Oct_MLP_CIS: Attagene CIS-FACTORIAL HepG2 Assay for human Octamer-Binding Transcription Factor (Oct) (AID 2282993). The note with it: HepG2 Attagene cis-factorial Oct reporter, mRNA; actives raise or lower the signal. The method, boiled down:
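After 24 h compound exposure, transfected HepG2 cells were lysed for total RNA; reporter-specific cDNA was PCR-amplified, fluorescently labelled and sized by capillary electrophoresis. Bidirectional curve fitting used DMSO as baseline.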

Experiment [7] has as its target Cellular tumor antigen p53 (Homo sapiens) (UniProt P04637). The experiment is described as follows: ATG_p53_CIS: Attagene CIS-FACTORIAL HepG2 Assay for human p53 Transcription Factor (AID 2282994). The conditions noted are these: HepG2 p53 cis-element reporter, Attagene mRNA; actives raise or lower the signal. The method, boiled down:
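Using HepG2 hepatoma cells carrying cis-acting multiplexed reporters, mRNA induction is detected after a 24 h exposure. Gain- and loss-of-signal responses are fitted relative to DMSO-treated cells.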

Experiment [8] is described as follows: BSK_3C_TissueFactor: BioMAP Diversity Plus: 3C Assay for Tissue Factor Biomarker Activity (AID 2282997). The note with it: BioMAP 3C HUVEC, tissue factor biomarker readout; actives raise or lower the signal. In outline: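 ELISA read-out of Tissue Factor levels on human umbilical vein endothelium collected 24 h after chemical dosing. Gain or loss of signal was fitted relative to DMSO.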

The nature of experiment [9]: BSK_3C_uPAR: BioMAP Diversity Plus: 3C Assay for Urokinase-type plasminogen activator receptor (uPAR) Biomarker Activity (AID 2282998). The note with it: BioMAP 3C HUVEC, uPAR biomarker ELISA; actives raise or lower the signal. In outline:
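Values derive from bidirectional curve fitting relative to DMSO, which served as baseline of activity. uPAR was measured by ELISA in human umbilical vein endothelial primary cultures 24 h after compound addition.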

A short description of experiment [10]: BSK_3C_VCAM1: BioMAP Diversity Plus: 3C Assay for Vascular cell adhesion molecule 1 (VCAM1) Biomarker Activity (AID 2282999). The note with it: BioMAP 3C HUVEC, VCAM1 ELISA, cytokine-stimulated; actives raise or lower the signal. In outline: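 Human umbilical vein endothelial cells (3C system), biomarker read by ELISA 24 h after dosing; bidirectional fit against DMSO baseline. Cytotoxicity tracked by SRB total-protein staining in parallel cultures at biomarker time.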

The nature of experiment [11]: BSK_4H_Eotaxin3: BioMAP Diversity Plus: 4H Assay for Eotaxin 3 Biomarker Activity (AID 2283000).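 As to Outcome: CCL26 protein level quantified by ELISA in parallel with SRB cytotoxicity check.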 The conditions noted are these: primary human endothelial cells (HUVEC); actives raise or lower the signal. In outline: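 Chemicals were added to human umbilical vein endothelium cultures, and Eotaxin-3 was quantified by ELISA at 24 h. Values were derived by bidirectional fitting with DMSO serving as negative control and activity baseline.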

Experiment [12] addresses human Peroxisome Proliferator-activated Receptor alpha (PPARa), PPARA (gene 5465) (UniProt Q07869). The experiment is described as follows: ATG_PPARa_TRANS: Attagene TRANS-FACTORIAL HepG2 Assay for human Peroxisome Proliferator-activated Receptor alpha (PPARa) (AID 2283001; active = hit-call score of the fitted dose curve at least 0.9, where 1 is the maximum;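 as to AC50: potency for gain of reporter signal over DMSO so agonist or activator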). In outline: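 Measures transcriptional activity of an exogenous chimeric PPARa-Gal4 protein in transiently transfected HepG2 cells after 24 h dosing. Reporter mRNA quantified via RT-PCR and capillary electrophoresis; DMSO served as negative control.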

Experiment [13] concerns the target human Peroxisome Proliferator-activated Receptor delta (PPARd), PPARD (gene 5467) (UniProt Q03181). The experiment is described as follows: ATG_PPARd_TRANS: Attagene TRANS-FACTORIAL HepG2 Assay for human Peroxisome Proliferator-activated Receptor delta (PPARd) (AID 2283002; active = hit-call score of the fitted dose curve at least 0.9, where 1 is the maximum). The method, boiled down:
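Read-out: reporter mRNA induction, quantified by fluorescent RT-PCR products resolved by capillary electrophoresis. Human HepG2 liver cells carried transiently transfected Gal4-UAS reporter constructs with chimeric NR-Gal4 fusions. Cells were dosed for 24 h; DMSO served as baseline.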

Read-out in experiment [14]: Intercellular Adhesion Molecule 1 (ICAM1), ICAM1 (gene 3383)
The experiment is described as follows: BSK_3C_ICAM1: BioMAP Diversity Plus: 3C Assay for Intercellular Adhesion Molecule 1 (ICAM1) Biomarker Activity (AID 2283003). The conditions noted are these: primary human endothelial cells (HUVEC); actives raise or lower the signal. The method, boiled down:
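Primary human umbilical vein endothelial cells in the BioMAP 3C system were exposed to chemicals for 24 h, then ICAM-1 was quantified by ELISA. Activity was fitted bidirectionally against the DMSO negative control baseline.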

Experiment [15] is described as follows: BSK_3C_Proliferation: Cell Proliferation Assessment in the BioMAP Diversity Plus: 3C Assay (AID 2283006).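 As to AC50: potency may reflect either rise or fall in cell number versus DMSO.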 The note with it: primary human endothelial cells (HUVEC). In outline:
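Human umbilical vein endothelial cells were grown sub-confluent and exposed to chemical for 48 h, then fixed with 10% TCA and stained with 0.1% sulforhodamine B; absorbance at 560 nm gave relative cell number, fitted bidirectionally against DMSO baseline.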

In experiment [16] the target is Peroxisome proliferator-activated receptor gamma (Homo sapiens) (UniProt P37231). The experiment is described as follows: ATG_PPARg_TRANS: Attagene TRANS-FACTORIAL HepG2 Assay for human Peroxisome Proliferator-activated Receptor-gamma (PPARg) (AID 2283007; active = hit-call score of the fitted dose curve at least 0.9, where 1 is the maximum). The method, boiled down:
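Read-out: reporter mRNA induction, detected by fluorescence after RT-PCR and capillary electrophoresis. Transiently transfected human HepG2 liver cells carrying a chimeric NR-Gal4 construct were dosed for 24 h; activity was fitted upward relative to DMSO.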

Experiment [17] deals with Nuclear receptor subfamily 1 group I member 2 (Homo sapiens) (UniProt O75469). The experiment is described as follows: ATG_PXR_TRANS: Attagene TRANS-FACTORIAL HepG2 Assay for human Pregnane X Receptor (PXR) (AID 2283008; active = hit-call score of the fitted dose curve at least 0.9, where 1 is the maximum). In outline:
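Fluorescence intensity of FAM-labelled, HpaI-digested reporter amplicons, separated by capillary electrophoresis, quantifies induction. HepG2 cells with PXR-Gal4 trans-reporter system were exposed 24 h; DMSO defines baseline.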

The target in experiment [18] is human Retinoic Acid Receptor gamma (RARg), RARG (gene 5916) (UniProt P13631). The experiment is described as follows: ATG_RARg_TRANS: Attagene TRANS-FACTORIAL HepG2 Assay for human Retinoic Acid Receptor gamma (RARg) (AID 2283009; active = hit-call score of the fitted dose curve at least 0.9, where 1 is the maximum). The method, boiled down: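 HepG2 cells transiently transfected with multiplexed reporter units expressing chimeric RARg-GAL4 and GAL4-UAS-driven reporters; 24 h compound exposure. Reporter mRNA quantified by RT-PCR with fluorescent labelling and capillary electrophoresis; gain-of-signal fitted relative to DMSO baseline.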
Sequence of human Retinoic Acid Receptor gamma (RARg), RARG (gene 5916) (P13631 whole entry, looked up, the tested form may be a part): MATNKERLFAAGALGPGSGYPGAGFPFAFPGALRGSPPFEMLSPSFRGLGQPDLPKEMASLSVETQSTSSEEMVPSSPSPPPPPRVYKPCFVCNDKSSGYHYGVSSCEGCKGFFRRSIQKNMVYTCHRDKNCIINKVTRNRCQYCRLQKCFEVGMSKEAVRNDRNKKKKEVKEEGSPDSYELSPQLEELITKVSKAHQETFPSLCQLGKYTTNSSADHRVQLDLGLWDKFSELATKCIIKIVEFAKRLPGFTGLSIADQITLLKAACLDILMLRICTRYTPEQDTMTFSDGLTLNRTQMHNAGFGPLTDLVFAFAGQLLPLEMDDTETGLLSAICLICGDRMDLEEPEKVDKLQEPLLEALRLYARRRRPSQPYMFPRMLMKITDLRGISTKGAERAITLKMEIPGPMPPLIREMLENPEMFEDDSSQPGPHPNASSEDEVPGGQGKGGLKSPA

In experiment [19] the target is human Retinoic Acid Receptor beta (RARb), RARB (gene 5915) (UniProt P10826). The experiment is described as follows: ATG_RARb_TRANS: Attagene TRANS-FACTORIAL HepG2 Assay for human Retinoic Acid Receptor beta (AID 2283004; active = hit-call score of the fitted dose curve at least 0.9, where 1 is the maximum). The method, boiled down:
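Transient transfection of HepG2 with multiple reporter units → chemical dosing, 24 h → total RNA isolation → RT with oligo(dT) → reporter-specific PCR, 6-FAM primer extension, HpaI digest → capillary electrophoresis. Positive direction vs DMSO control.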

Sequence of Myc proto-oncogene protein (Homo sapiens) (P01106 whole entry, looked up, the tested form may be a part): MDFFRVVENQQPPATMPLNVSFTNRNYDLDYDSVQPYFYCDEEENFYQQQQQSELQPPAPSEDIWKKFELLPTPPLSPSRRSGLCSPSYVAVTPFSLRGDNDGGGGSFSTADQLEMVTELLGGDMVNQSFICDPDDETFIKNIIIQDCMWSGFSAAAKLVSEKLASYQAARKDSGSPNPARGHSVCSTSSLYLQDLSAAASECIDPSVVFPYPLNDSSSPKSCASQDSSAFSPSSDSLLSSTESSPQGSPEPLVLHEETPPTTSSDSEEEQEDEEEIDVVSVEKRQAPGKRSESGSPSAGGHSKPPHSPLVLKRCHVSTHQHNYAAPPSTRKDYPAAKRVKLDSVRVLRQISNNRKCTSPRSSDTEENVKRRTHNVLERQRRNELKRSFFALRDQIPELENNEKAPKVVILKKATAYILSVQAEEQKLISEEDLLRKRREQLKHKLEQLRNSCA
Sequence of human Peroxisome Proliferator-activated Receptor alpha (PPARa), PPARA (gene 5465) (Q07869 whole entry, looked up, the tested form may be a part): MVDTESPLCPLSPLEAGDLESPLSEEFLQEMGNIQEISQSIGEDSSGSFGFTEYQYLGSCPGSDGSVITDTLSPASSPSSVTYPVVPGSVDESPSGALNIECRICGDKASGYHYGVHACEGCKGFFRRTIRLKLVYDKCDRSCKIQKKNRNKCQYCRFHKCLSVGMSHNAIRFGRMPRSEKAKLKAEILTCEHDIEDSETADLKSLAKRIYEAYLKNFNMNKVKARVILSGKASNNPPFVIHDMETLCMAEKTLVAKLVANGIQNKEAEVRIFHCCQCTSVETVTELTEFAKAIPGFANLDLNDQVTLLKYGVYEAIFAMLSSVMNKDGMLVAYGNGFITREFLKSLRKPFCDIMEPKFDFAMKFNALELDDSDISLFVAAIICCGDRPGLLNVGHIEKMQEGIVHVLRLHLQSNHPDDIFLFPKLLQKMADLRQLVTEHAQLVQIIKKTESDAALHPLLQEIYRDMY
Sequence of Nuclear respiratory factor 1 (Homo sapiens) (Q16656 whole entry, looked up): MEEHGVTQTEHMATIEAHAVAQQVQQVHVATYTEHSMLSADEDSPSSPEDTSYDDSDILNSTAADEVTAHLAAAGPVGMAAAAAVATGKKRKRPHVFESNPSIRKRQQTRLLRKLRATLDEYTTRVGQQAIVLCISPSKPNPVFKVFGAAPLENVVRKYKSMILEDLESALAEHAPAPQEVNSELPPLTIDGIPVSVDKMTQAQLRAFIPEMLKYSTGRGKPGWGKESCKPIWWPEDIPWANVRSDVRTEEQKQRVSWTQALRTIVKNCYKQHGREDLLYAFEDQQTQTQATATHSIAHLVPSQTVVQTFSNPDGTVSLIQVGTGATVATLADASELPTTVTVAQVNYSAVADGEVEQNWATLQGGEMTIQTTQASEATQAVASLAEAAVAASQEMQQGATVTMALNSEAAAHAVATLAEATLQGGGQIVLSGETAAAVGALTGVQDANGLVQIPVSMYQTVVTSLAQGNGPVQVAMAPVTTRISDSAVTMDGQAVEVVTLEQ
Sequence of Nuclear receptor subfamily 1 group I member 2 (Homo sapiens) (O75469 whole entry, looked up, the tested form may be a part): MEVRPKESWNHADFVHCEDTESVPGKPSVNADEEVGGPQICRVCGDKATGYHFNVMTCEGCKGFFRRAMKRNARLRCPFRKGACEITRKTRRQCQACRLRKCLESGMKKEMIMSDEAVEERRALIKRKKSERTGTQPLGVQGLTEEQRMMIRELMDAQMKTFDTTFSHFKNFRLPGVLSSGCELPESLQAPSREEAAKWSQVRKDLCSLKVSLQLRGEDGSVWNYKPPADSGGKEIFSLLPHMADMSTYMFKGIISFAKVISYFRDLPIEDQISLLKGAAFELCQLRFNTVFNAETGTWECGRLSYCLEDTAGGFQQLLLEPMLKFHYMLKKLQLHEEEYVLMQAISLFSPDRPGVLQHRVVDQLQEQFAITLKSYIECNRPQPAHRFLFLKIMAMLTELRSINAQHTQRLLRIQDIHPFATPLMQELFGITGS
Sequence of Cellular tumor antigen p53 (Homo sapiens) (P04637 whole entry, looked up): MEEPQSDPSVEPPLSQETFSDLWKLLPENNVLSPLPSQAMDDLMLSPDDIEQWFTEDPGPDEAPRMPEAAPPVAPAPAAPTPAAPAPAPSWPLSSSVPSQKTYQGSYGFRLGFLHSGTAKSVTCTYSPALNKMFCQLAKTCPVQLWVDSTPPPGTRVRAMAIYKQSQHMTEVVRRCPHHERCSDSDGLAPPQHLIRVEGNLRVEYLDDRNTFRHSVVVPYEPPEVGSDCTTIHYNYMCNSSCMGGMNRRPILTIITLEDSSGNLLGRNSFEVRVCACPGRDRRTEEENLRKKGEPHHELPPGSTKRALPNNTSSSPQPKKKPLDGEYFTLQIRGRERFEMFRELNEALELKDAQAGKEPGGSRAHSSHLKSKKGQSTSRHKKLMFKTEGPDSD
Sequence of human Peroxisome Proliferator-activated Receptor delta (PPARd), PPARD (gene 5467) (Q03181 whole entry, looked up, the tested form may be a part): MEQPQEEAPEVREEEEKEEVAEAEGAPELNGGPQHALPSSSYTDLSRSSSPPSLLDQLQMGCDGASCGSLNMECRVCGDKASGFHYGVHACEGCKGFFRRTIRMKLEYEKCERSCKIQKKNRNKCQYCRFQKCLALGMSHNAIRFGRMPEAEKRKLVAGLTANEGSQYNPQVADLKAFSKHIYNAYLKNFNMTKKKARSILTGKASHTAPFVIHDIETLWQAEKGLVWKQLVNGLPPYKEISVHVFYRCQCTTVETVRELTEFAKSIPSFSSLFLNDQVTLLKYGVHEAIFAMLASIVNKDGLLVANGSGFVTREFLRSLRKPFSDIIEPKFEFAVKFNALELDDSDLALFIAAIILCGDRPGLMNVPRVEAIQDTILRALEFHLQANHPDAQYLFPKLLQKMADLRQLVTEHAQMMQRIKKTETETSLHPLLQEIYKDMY
Sequence of Peroxisome proliferator-activated receptor gamma (Homo sapiens) (P37231 whole entry, looked up, the tested form may be a part): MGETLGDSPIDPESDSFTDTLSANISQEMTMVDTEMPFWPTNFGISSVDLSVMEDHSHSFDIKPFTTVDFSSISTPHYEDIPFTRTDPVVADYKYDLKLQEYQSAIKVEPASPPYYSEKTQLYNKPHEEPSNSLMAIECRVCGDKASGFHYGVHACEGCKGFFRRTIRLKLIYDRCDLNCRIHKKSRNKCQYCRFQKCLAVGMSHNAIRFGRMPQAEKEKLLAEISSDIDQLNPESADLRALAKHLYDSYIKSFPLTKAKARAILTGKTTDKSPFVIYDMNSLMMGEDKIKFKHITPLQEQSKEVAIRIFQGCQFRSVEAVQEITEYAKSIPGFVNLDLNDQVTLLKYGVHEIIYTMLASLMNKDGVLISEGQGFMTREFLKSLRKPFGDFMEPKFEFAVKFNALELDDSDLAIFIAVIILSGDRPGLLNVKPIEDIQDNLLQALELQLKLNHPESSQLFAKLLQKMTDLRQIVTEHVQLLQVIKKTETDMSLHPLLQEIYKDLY
Sequence of human Retinoic Acid Receptor beta (RARb), RARB (gene 5915) (P10826 whole entry, looked up): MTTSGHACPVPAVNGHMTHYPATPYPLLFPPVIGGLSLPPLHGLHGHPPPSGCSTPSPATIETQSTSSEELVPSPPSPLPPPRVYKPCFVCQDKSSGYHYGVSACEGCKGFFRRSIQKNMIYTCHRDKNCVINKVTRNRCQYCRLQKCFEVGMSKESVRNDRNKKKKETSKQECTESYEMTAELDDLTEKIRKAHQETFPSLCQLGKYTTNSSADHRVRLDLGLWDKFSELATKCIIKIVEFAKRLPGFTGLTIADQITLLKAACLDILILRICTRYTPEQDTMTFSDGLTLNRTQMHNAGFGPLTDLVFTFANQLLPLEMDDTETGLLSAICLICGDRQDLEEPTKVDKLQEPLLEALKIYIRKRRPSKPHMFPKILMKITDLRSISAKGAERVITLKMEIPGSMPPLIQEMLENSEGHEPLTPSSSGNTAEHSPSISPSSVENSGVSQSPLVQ

Consider `O=C(O)C(F)(F)OC(F)(F)C(F)(F)OC(F)(F)C(F)(F)OC(F)(F)F`, for which the outcome in [1], in experiment [2], in [3], in experiment [4], in experiment [6] and in experiment [7] was inactive. Also, the result in experiment [8], in [9], in experiment [10], in experiment [11], in experiment [13] and in experiment [14] was inactive. For the same molecule, the outcome in experiment [15], in [17] and in experiment [18] was inactive. The AC50 in experiment [5] was 37.8 µM (active); in experiment [12], 15.4 µM (active); in [16], 17.9 µM (active).
In the case of `O=C(O)CCC(F)(F)C(F)(F)C(F)(F)F`, the result in [1], in experiment [2], in experiment [3], in [4], in experiment [5] and in experiment [6] was inactive. The molecule was classed as inactive in experiment [7], in experiment [8], in experiment [10], in experiment [11], in experiment [12] and in experiment [14]. Besides, the outcome in experiment [15] and in experiment [16] was inactive.
Take `CCN(CC)c1ccc(C=O)cc1`: the outcome in [1], in experiment [2], in experiment [3], in [4], in [5] and in experiment [6] was inactive. For the same molecule, the result in experiment [7], in experiment [8], in experiment [9], in experiment [10], in experiment [11] and in [13] was inactive. Further, the result in experiment [14], in experiment [15] and in experiment [16] was inactive. In addition, the AC50 in experiment [17] is 27.7 µM (active).
On to `O=C(O)C(F)(F)C(F)(F)C(F)(F)OC(F)(C(F)(F)F)C(F)(F)F`, for which the call in [1], in experiment [2], in experiment [3], in experiment [4], in experiment [6] and in [7] was inactive. Further, the outcome in [8], in experiment [9], in [10], in [11], in experiment [13] and in experiment [14] was inactive. Besides, the result in [15], in experiment [17] and in [18] was inactive. The values for the AC50 in [5] and in [16] were 113 µM (active) and 101 µM (active), respectively.
With `Cc1ccc(S(=O)(=O)C(I)I)cc1`, the AC50 in experiment [1] is 7.84 µM (active); in experiment [2], 8.6 µM (active); in [3], 8.6 µM (active); in [4], 19.5 µM (active); in [5], 15.9 µM (active); in experiment [6] it was 8.98 µM (active). Besides, the half-maximal activity concentration (AC50) was 8.91 µM (active) in [7]; 1.85 µM (active) in experiment [8]; 1.45 µM (active) in experiment [9]; 3.06 µM (active) in experiment [10]; 1.84 µM (active) in experiment [11]; 3.35 µM (active) in experiment [14]. Further, in experiment [15], the AC50 was 0.593 µM (active). Besides, the molecule was called inactive in experiment [13], in experiment [16] and in experiment [18].
For the molecule `O=C(O)C(F)(F)C(F)(F)C(F)(F)OC(F)(F)F`, the outcome in [1], in experiment [2], in experiment [3], in [4], in [5] and in experiment [6] was inactive. Besides, the molecule was called inactive in experiment [7], in experiment [8], in experiment [9], in experiment [10], in experiment [11] and in [14]. The outcome in experiment [19], in experiment [15], in experiment [16] and in [17] was inactive. Moreover, in experiment [12], the half-maximal activity concentration (AC50) was 61.4 µM (active).
As to `OCC(O)CC(F)(F)C(F)(F)C(F)(F)C(F)(F)F` (stereo not drawn), the outcome in [1], in experiment [2], in [3], in [4], in experiment [5] and in [6] was inactive. Moreover, the outcome in experiment [7], in [8], in experiment [10], in experiment [11], in experiment [12] and in experiment [14] was inactive. The result in experiment [15], in experiment [16] and in [17] was inactive.
